gsp antag: gsp mutant antagonism; gsp-mutant cells, cAMP HTRF, 30 min; Potency, µM (top dose mostly 76.9 µM), inactives show top-dose activity change, negative = inhibition, hits mostly inhibitors; 0.4% of 340,000 active; calls by dose curve; cell line not stated here;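 also: intracellular cAMP measured with PDE inhibitor Ro 20-1724 present during compound exposure; % is scaled to controls: 0 for no effect and ±100 for the full control effect; nearly all actives have a fitted effect of over 65% in size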
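Measurement of cellular cAMP by homogeneous time-resolved fluorescence following a 30 min compound exposure at 37C. The PDE inhibitor […] was present throughout; the assay buffer was DPBS with 0.05% BSA and 0.005% Tween 20.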
gsp agonist: activates gsp, the McCune-Albright syndrome mutation. gsp mutant cells, cAMP HTRF, 30 min. Potency, µM (doses to about 76.9 µM), inactives show at the top dose activation (cAMP increase), usual class: activators. 0.13% of 340,000 active; active = well fitted activation curve with a large enough effect; inconclusive = small, poorly fitted or top-dose-only effect, or another doubt; inactive = no such curve, though single readings can be large or run the other way; cell line not stated here;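 also: phosphodiesterase inhibitor Ro 20-1724 added with compounds to block cAMP breakdown; nearly all actives have a fitted effect of over 60% in size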
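Cells in DMEM/10% FBS with G418 were pretreated with compounds in DMSO plus […] (300 uM stock) for 30 min at 37C. cAMP was measured by HTRF (cAMP-d2 plus anti-cAMP antibody-K) after 30 min at room temperature.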
Rango dissoc inh: inhibitors of RanGTP-induced Rango-importin beta complex dissociation | O95149+P62826 | Biochemical FRET Rango-importin beta, RanGTP-induced dissociation | Potency, µM (series often up to 46.1 µM), without a hit: at the top dose activity change, negative = inhibition | 0.071% of 340,000 active | AID 540253; also: % of control where 0% means no effect; nearly all actives have a fitted effect of over 45% in size
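Rango/importin beta premix (0.1/0.25 uM final), PBS + 1 mM DTT + 0.02% Tween-20 + 0.1% BSA; cpd 5 min RT; FRET pre-read; + RanGTP-RCC1 (0.6 uM Ran, 2 mM GTP, 0.2 uM RCC1); 45 min RT; FRET post-read, ex 430, em 486/530 nm.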
ASM inhibitor: inhibitors of human secretory acid sphingomyelinase | placental ASM, HMU-PC fluorogenic substrate, 60 min | Potency, µM (series often up to 57.5 µM), for the others: at the highest dose activity change, negative = inhibition, hits mostly inhibitors | 0.006% of 340,000 active | AID 504937; active = well fitted inhibition curve with a large enough effect; inconclusive = small, poorly fitted or top-dose-only effect; inactive = no such curve, though single readings can be large or run the other way
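qHTS format. ASM enzyme prepared from human placenta hydrolyses the fluorogenic substrate HMU-PC0 (9 uM final) over 60 min at 37 °C after a 10 min compound preincubation.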
Rango complex inh: inhibitors of Rango-importin beta complex formation; Q14974; Rango CFP/YFP FRET sensor + importin beta, 45 min; Potency, µM (titrated, usually from 92.2 µM), inactives show top-dose inhibition of complex formation; 0.031% of 340,000 active;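 also: 0% = DMSO wells and 100% = buffer wells lacking importin beta; nearly all actives have a fitted effect of over 15% in size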
Target sequence (Q14974 whole entry, looked up): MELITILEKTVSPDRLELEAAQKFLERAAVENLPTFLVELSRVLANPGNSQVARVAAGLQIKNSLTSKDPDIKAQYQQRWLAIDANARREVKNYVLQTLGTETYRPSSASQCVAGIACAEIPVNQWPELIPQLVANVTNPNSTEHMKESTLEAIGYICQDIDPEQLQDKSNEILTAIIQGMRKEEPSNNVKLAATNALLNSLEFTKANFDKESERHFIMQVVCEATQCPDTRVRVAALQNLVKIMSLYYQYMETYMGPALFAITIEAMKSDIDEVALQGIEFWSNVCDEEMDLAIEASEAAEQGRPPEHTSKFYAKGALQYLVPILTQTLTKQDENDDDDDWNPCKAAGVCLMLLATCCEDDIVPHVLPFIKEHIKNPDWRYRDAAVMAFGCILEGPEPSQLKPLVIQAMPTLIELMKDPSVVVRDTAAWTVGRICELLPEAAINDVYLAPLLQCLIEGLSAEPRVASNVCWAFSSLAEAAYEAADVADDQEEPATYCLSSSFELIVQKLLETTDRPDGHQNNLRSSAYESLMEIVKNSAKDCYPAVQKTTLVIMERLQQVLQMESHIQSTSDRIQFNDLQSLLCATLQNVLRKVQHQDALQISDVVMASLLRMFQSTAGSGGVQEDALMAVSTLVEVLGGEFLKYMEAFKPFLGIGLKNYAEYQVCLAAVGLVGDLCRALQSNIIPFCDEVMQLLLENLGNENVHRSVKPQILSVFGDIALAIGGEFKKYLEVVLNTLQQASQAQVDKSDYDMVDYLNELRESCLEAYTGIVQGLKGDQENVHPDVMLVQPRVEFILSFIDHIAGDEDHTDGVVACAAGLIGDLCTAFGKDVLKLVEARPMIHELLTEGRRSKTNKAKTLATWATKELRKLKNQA
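FRET biosensor Rango (snurportin 1 IBB between N-terminal EYFP and C-terminal Cerulean), 50 nM in PBS/1 mM DTT/0.02% Tween-20/0.1% BSA, preincubated 5 min RT with compound; 0.125 microM importin beta added, 45 min RT, CFP/YFP FRET ratio read.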
An asterisk follows results filed as active; i = inactive; u = inconclusive; x = not tested or not shown; [ ] = dose if it differs, or a comment. Most compounds without a hit are left out; they make up all but 0.67% or so of the library. Unless noted, calls follow the shape of the full dose curve. Potency is read from the fitted curve at half-maximal effect.

SMILES	gsp antag	gsp agonist	Rango dissoc inh	ASM inhibitor	Rango complex inh
CC1(C)S[C@@H]2[C@H](NC(=O)[C@H](N)c3ccccc3)C(=O)N2[C@H]1C(=O)OC1OC(=O)c2ccccc21 (stereo partly drawn)	-6%	x	1%	4%	0%
CCN(CC)c1ccc(Nc2nc(N3CCOCC3)c3ccccc3n2)cc1	50µM*	-19%	-3%	-5%	0%
COc1ccc(N=C2SCC(=O)N2CCc2ccc(OC)c(OC)c2)cc1	-12%	-9%	-7%	2%	-3%
CN(C)S(=O)(=O)c1ccc(-c2csc(N/N=C/c3ccc(O)cc3)n2)cc1	32µM*	7%[15.4 µM]	-6%	-22%	4%
CCC1OC2(C)OC(=N)C1(C#N)C(C#N)(C#N)C2c1ccccc1 (stereo not drawn)	-6%	u	8.2µM*	i	u
COC(=O)c1ccc(/C=C/C(=O)OCC(=O)Nc2sccc2C(N)=O)cc1	28µM*	5%	-2%	11%	-1%
COc1ccc(CCNC(=O)Cn2c(=O)n(-c3ccc(F)cc3F)c(=O)c3sccc32)cc1OC	-28%	-17%[15.4 µM]	-1%	1%	4%
COc1cccc(N/C=C/C(=O)c2ccc(C)cc2)c1	-14%	-28%	15µM*	32%	u
Cc1ccc(NC(=O)C2=C(c3ccccc3)S(=O)(=O)CCS2(=O)=O)cc1	28µM*	-28%[15.4 µM]	25%	-1%	1%
O=C(COC(=O)[C@@H]1CCCN1C(=O)c1cccs1)Nc1cccc(Cl)c1	-5%	-16%	2%	-3%	0%
COc1ccc(CCN2C(=O)CSC2=Nc2ccc(C(C)C)cc2)cc1OC	28µM*	-8%[15.4 µM]	-8%	-14%	-2%
CC(C)C1OC2(C)OC(=N)C1(C#N)C(C#N)(C#N)C2c1ccccc1 (stereo not drawn)	-10%	-5%[15.4 µM]	u	i	u
COc1ccc(-c2csc(N3CCN(S(=O)(=O)c4ccc5c(c4)NC(=O)CO5)CC3)n2)cc1	-12%	-45%	-5%	-18%	0%
Nc1nc(O)c(N=Nc2ccc(S(N)(=O)=O)cc2)c(=O)[nH]1	15%	6%[15.4 µM]	-14%	-2%	-4%
CCOC(=O)c1ccc(CC(=O)c2ccc(O)cc2O)o1	8.9µM*	15%	-20%	-4%	u
COC(=O)c1ccc(NC(=O)CCC(=O)c2ccc(F)cc2)cc1	4%	27%	25%	0%	0%
CN(C)c1ccc(NC(=O)C2C3C=CC(C3)C2C(=O)O)cc1 (stereo not drawn)	28µM*	-110%	16%	2%	3%
CC1CCN(C(=O)c2ccc(NC3=C(Cl)C(=O)N(Cc4ccccc4)C3=O)cc2)CC1	u	-7%	u	-18%	u
O=C(Nc1cc2c(oc1=O)CCCC2=O)c1ccc(Cl)cc1	-4%	u	-7%	-4%	0%
Cc1nn(C)c(C)c1CN(C)S(=O)(=O)c1ccc(F)cc1	-21%	-4%	-10%	6%	-2%
O=C(NC(Nc1nc2ccc([N+](=O)[O-])cc2s1)(C(F)(F)F)C(F)(F)F)c1cccnc1	35µM*	u	u	-7%	u
COC(=O)c1ccc(N=Cc2c(C(F)(F)F)[nH]n(C)c2=O)cc1	6%	-18%	32%	4%	3%
CCOc1ccc(CCNC(=O)c2cc(-c3ccccc3)c(N3CCOCC3)s2)cc1OCC	u	20%	12%	-2%	-1%
O=C(Nc1cc2cccc([N+](=O)[O-])c2oc1=O)c1cccs1	12%	10%[15.4 µM]	34%	-3%	-6%
Cc1cccc(N2CCN(C(=O)C3CCN(c4ncnc5c4nc4n5CCCCC4)CC3)CC2C)c1 (stereo not drawn)	40µM*	26%	-19%	-1%	-4%
O=C(NC(Nc1nc2ccc([N+](=O)[O-])cc2s1)(C(F)(F)F)C(F)(F)F)c1ccccc1Cl	25µM*	-1%	u	-10%	u
Cc1nn(C)c(C)c1CN(C)S(=O)(=O)c1ccc2ccccc2c1	14µM*	9%	u	-3%	u
CC(C)(C)NC(=O)CN(C(=O)c1snc(C(=O)NC2CCCCC2)c1N)c1ccccc1F	-15%	25%	-4%	i	2%
